Pf apPOL inh – Pf-apPOL DNA polymerase inhibition; Recombinant Pf-apPOL, molecular beacon fluorescence, 1.5 h; inhibition, % at 10 µM; 210,000 compounds, 0.25% hits; AID 1794808
mHTT CaM bind – mHTT-calmodulin interaction abrogation | AlphaScreen His-mHTT/GST-CaM binding, luminescence | inhibition, % at 15 µM | 190,000 compounds, 3.6% hits | AID 1671202;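 also: 0% = both proteins with DMSO and 100% = one protein alone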
An asterisk follows results filed as active; · = not tested or not shown; + = active, no number; ! = a repeat was not active. Most compounds without a hit are left out; they make up all but 3.6% or so of the library. Rule as the data show it: active = inhibition above about 50%; inactive = the rest.

SMILES | Pf apPOL inh | mHTT CaM bind
O=C(C=Cc1ccc(O)cc1)CC(=O)C=Cc1ccc(O)cc1 | -12 | ·
O=C(O)c1cccc2c1NC(c1ccccc1Br)C1CC=CC21 (configuration not stated) | 5 | 48
Cc1ccc(C2CC(c3ccccc3)=NN2C(=O)CCC(=O)O)cc1 (configuration not stated) | 5 | 6
COc1c(I)cc(Cl)c2cccnc12 | -4 | ·
COc1cccc(OC)c1OCC(O)CN1CCN(c2cccc(Cl)c2)CC1 (configuration not stated) | 1 | 53*
COc1ccccc1C=C1Oc2cc(OCC(N)=O)ccc2C1=O | -2 | 7
COc1ccc(OC)c(C2CC(c3ccc(Br)cc3)Nc3nnnn32)c1 (configuration not stated) | -7 | 58*
Cc1cc(F)ccc1NS(=O)(=O)c1cc2c(s1)CCN(C(=O)C1CC1)C2 | 0 | 2
COc1ccc(-c2nc(NC(=O)c3ccco3)sc2C)cc1OC | 5 | 14
CC(C)CC(=O)N1CCCC(c2nc(CCNC(=O)C3CC3)cs2)C1 (configuration not stated) | 1 | -3
CN(C)C=C(C#N)C(=O)c1cccc(C(F)(F)F)c1 | 33 | ·
COc1ccccc1C1=NN(C(=O)CN2CCCCC2C)C(c2ccc(C)cc2)C1 (configuration not stated) | -4 | 72*
Cc1ccc(NC(=O)C2CCN(c3cnn(C)c(=O)c3)CC2)c(C)c1 | -4 | -1
CCOc1ccc(CN2CCc3nc(N4CCC(C)CC4)ncc3C2)cc1 | -4 | 27
CC1=NN(c2ccccc2)C(=O)/C1=C/c1ccc(O)c(Br)c1 | 6 | 52*
O=C1OC2C=CC=CC2=CC1C(=O)N1CCSC1c1ccccc1Cl (configuration not stated) | -9 | 7
CC(C)NC(=O)N1CCCC(c2cccc(C(=O)NCc3ccc(C(F)(F)F)cc3)c2)C1 (configuration not stated) | -1 | 6
C(=Nc1ccc(Nc2ccccc2)cc1)c1ccccc1 | -1 | 86*
CCCNC1=C(N(C(C)=O)c2cccc(F)c2)C(=O)c2ccccc2C1=O | -15 | 27
O=C1CN(C(=O)c2ccc(F)cc2)C(c2ccc(F)cc2)c2cc(Br)ccc2N1 (configuration not stated) | -3 | 35
Cc1ccc(N2C(=O)CSC2c2cccc(F)c2)cc1 (configuration not stated) | -10 | -9
CCc1ccc(S(=O)(=O)N=C2C=C(Nc3ccccc3OC)C(=O)c3ccccc32)cc1 | 0 | 93*
COc1ccc2c(c1)CN(c1ccc(C)cc1)CO2 | 0 | 53*
CN=C1S/C(=C/c2ccc(C)o2)C(=O)N1C | · | -4
CCCC1c2cccn2CCN1C(=O)Nc1cccc(C(F)(F)F)c1 (configuration not stated) | -4 | 55*
SMILES | Pf apPOL inh | mHTT CaM bind
Cc1ccc(/C=C2\Sc3ccccc3C2=O)cc1[N+](=O)[O-] | 2 | 14
COc1cc2c(cc1NC(=O)Cc1ccccc1[N+](=O)[O-])oc1ccccc12 | -2 | 13
Cc1cc(Br)ccc1NC(=O)c1ccc(F)cc1 | 4 | -14
COc1ccc(-c2nnc3n2CCN(Cc2cnn(C)c2C)C3)cc1 | -2 | -3
Cc1cc(C)c(C(=O)N2CCC(CC(=O)NC3CCCCCC3)CC2)[nH]1 | 0 | 4
COc1ccc(C2CC(=O)Oc3c(C(CCN4CCCC(C)C4)c4ccc(N(C)C)cc4)c(OC)cc(OC)c32)cc1 (configuration not stated) | -6 | 101*
Cn1nnc(C#CC(C)(C)O)n1 | -1 | 1
O=C(c1ccc2[nH]ccc2c1)N1CCc2nc3cc(-c4ccccc4Cl)[nH]n3c(=O)c2C1 | 23 | 96*
COc1cc(/C=C2\SC(=O)N(Cc3ccc(F)cc3)C2=O)cc(OC)c1OC | -33 | -2
N=C1S/C(=C\c2ccc(-c3ccc(F)c(Cl)c3)o2)C(=O)N1c1nccs1 | 1 | 15
CN(CC(=O)N1N=C(c2cccn2C)CC1c1ccc(Cl)cc1)C(=O)C1CCC1 (configuration not stated) | -5 | 49
CC1=NOC(=O)/C1=C/c1ccc(OCc2ccc(C)cc2)c(Cl)c1 | -5 | 33
CN(C)c1ccc(CNc2ccc3c(c2)ncn3C(C)(C)C)cc1 | -4 | 78*
Oc1ccccc1C=NC(N=Cc1ccccc1O)c1ccccc1O (configuration not stated) | -1 | ·
CN1CCc2nc(NC(=O)c3ccno3)sc2C1 | -3 | -7
Cc1ccccc1Cc1c(C)nc2c(C(=O)NC3CCCCC3C)cnn2c1C (configuration not stated) | -16 | 28
Oc1ccccc1C1OC2CCCCC2C2=CCCCC21 (configuration not stated) | -7 | -8
COc1cccc(C2N(c3ccc(Cl)c(Cl)c3)C(=O)C3CCCN32)c1 (configuration not stated) | -4 | 99*
CS(=O)(=O)Nc1ccccc1C(=O)NCc1ccccc1 | 0 | -4
COc1ccc(C2CC(c3ccc(Br)cc3)Nc3ncnn32)c(OC)c1OC (configuration not stated) | 0 | 57*
O=C(CC1CCCCC1)N1CCN(Cc2noc3ccccc23)CC1 | 2 | -8
COC(=O)COc1ccc2c(=O)c(-c3ccc(OC)c(OC)c3)coc2c1 | -3 | -1
CCOc1cccc(C(=O)Nc2ccc([N+](=O)[O-])cc2)c1 | -1 | 2
COc1cc(O)c(C(CCN2CCN(c3ccccc3)CC2)c2ccc3c(c2)OCO3)c(OC)c1 (configuration not stated) | -2 | 82*
O=C(Nc1ccc(-c2nc3ncccc3o2)cc1)c1ccccc1F | 0 | -7
SMILES | Pf apPOL inh | mHTT CaM bind
COc1cc(-c2nc3ccccn3c2N=Cc2cn[nH]c2-c2ccc(F)cc2)ccc1O | -4 | 56*
N#CC1=CN(c2ccccc2Br)c2ccccc2S1(=O)=O | -1 | -2
N=C1NC(=O)/C(=C/c2cc(Br)cc(Cl)c2O)S1 | -3 | 9
O=C(CSc1ccc(C(=O)Nc2ccccc2C(F)(F)F)cc1[N+](=O)[O-])NCc1ccco1 | -5 | 3
COc1ccc(C2(CNC(=O)c3ccccc3[N+](=O)[O-])CCCC2)cc1OC | 1 | 100*
O=C(CN1C(=O)/C(=C/c2ccccc2)Sc2ccccc21)NCc1ccccn1 | -8 | 72*
CC(=O)N1N=C(c2ccc3c(c2)OCO3)CC1c1sccc1C (configuration not stated) | -12 | -16
Fc1cccc(CN2CCCCCC2)c1 | -1 | 2
Cc1ccc(NC2=C(N3CCOCC3)C(=O)c3ccccc3C2=O)cc1 | 4 | 46
Cc1cccc(N=CC=C2OC(C)(C)C(C)(C)O2)c1 | -1 | 44
Cn1nc(C(=O)NCc2ccc(F)cc2)c2c1CCN(C(=O)c1ccccc1Cl)C2 | -7 | 55*
CNc1nccc(N2CCC(CC(=O)NCCCc3ccccc3)CC2)n1 | 0 | 9
Cc1c(F)cccc1NC(=O)c1cnc(-c2ccc(F)cc2)nc1-c1ccncc1 | 77* | 13
COc1ccc(C(CCN2CCCC(C)C2)c2c(O)cc(OC)cc2OC)cc1 (configuration not stated) | -1 | 15
CC(=O)N(CCC1(C(C)C)CCOC(C)(C)C1)Cc1ccccc1 (configuration not stated) | -2 | 12
CCNc1ccc(Br)cc1-c1nc2ccccc2n(CC)c1=O | -1 | 52*
CC(C)(C)C(=O)NCC(O)c1ccoc1 (configuration not stated) | -3 | -5
COc1ccc(N=C(N)C(C#N)=Cc2[nH]c3ccccc3c2O)cc1 | 2 | 69*
COc1ccc(-c2[nH]nc3c2C(c2cc(Cl)c(O)c(OC)c2)C(C#N)=C(N)O3)cc1 (configuration not stated) | 3 | 32
